The results in this text go back to PubChem BioAssay (NCI).

About 83,000 compounds went through this panel and 20% of them were active in at least one assay; those are over-represented in the sample as a whole.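 For each line, cells grew in 96-well plates with the test compound present at a single concentration for 48 hours.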 Unmarked numbers belong to inactive results. The calls were made as follows: active = growth percent below 10; inactive = the rest.

The first assay has as its system UACC-62 melanoma. Briefly: NCI-60 one-dose screen, 48 h (100 = growth as untreated, 0 = no growth, -100 = all killed). The settings on record: 10 µM unless noted.
As to `CCC(/C=C\C(C)=O)CC`, the growth was 106%.
Same read-out and setting: next, `CCOC(=O)CO`: 103%; `Cc1cc(=O)n(Nc2ccccc2)c(O)c1C#N`: 103%.
The same measure, in the same setting: the result for `CN(C)c1ccc(O)c2c1CC1CC3C(N(C)C)C(=O)C(C(N)=O)=C(O)C3(O)C(=O)C1=C2O` (centres undefined) reads 29%; that for `COc1ccc2c(Cl)cc(NC(=O)Nc3c(C)cccc3C)nc2c1`, 87.7%; that for `CC(=O)c1cccs1`, 94.2%.
The same measure, in the same setting: the result for `O=Cc1ccc(F)cc1` reads 102%; that for `O=C(O)c1ccc([N+](=O)[O-])cc1S(=O)(=O)O`, 101%.
For the molecule `C=CCC(OC(C)=O)c1ccc(C(C)C)cc1` (centres undefined), the growth is 105%.
The same measure, in the same setting: the result for `CCOc1ccc(C(=O)NCC(C)C)cc1` reads 101%; that for `Cc1ccc(NC(=O)c2ccccc2Cl)cc1`, 98.6%; that for `Cc1cc(NC(=O)c2ccccc2)c(Cl)cc1N`, 89.8%.
In the case of `CCCCNC(=O)c1ccc(OCC)cc1`, the growth was 98.2%.
`CC(=O)c1cccc(N(C)S(=O)(=O)c2ccc(C)cc2)c1`: the growth was 96%.
Still for that read-out and setting: the result for `CC(=O)c1cc(O)ccc1O` reads 96.6%.
Regarding `Cc1nc(O)cc(=O)[nH]1`, the growth is 113%.
Regarding `CCOc1ccccc1NC(=O)CCl`, the growth is 83.7%.
Same read-out and setting: next, `Cc1ccc(S(=O)(=O)CCCl)cc1`: 99.8%.
Still for that read-out and setting: the result for `CC(CCC#N)(CCC#N)C(=O)c1ccccc1` reads 104%; that for `Cc1cc(CO)c(O)c(CO)c1`, 104%.
Still for that read-out and setting: next, `O=Cc1ccc(Cl)c(Cl)c1`: 102%; `CCN(C(C)=O)c1ccc([N+](=O)[O-])cc1`: 97.5%.
In the case of `Nc1cccc2cccc(O)c12`, the growth is 86.4%.
Regarding `Cc1cccc2ccccc12`, the growth was 103%.
The same measure, in the same setting: next, `NC(=O)OCCO`: 100%; `CCOC(=O)C(CCC#N)(CCC#N)C(=O)OCC`: 103%.
Still for that read-out and setting: the result for `N#CCCN1C(=O)CCC1C(=O)O` (centres undefined) reads 105%; that for `COC(=O)c1cccc([N+](=O)[O-])c1`, 98.7%; that for `O=C(CC(CC(=O)c1ccccc1)c1ccccn1)c1ccccc1`, 87.2%.
Same read-out and setting: the result for `CC(=O)c1cccc(NS(=O)(=O)c2ccc(C)cc2)c1` reads 84.4%.
Turning to `C=COC(=O)C(C)(C)C`, the growth was 99.9%.
On the same count and under the same terms, next, `CSc1nc2[nH]ncc2c(=O)[nH]1`: 107%; `CC(=O)c1ccc(C)cc1`: 105%.
The same measure, in the same setting: the result for `O=c1[nH]c(=O)c2cc(Cl)cc(Cl)c2[nH]1` reads 96.7%.
Same read-out and setting: the result for `O=[N+]([O-])c1c(Cl)ncnc1Cl` reads 110%.
Turning to `O=C1NCC2CCCC1C2` (centres undefined), the growth was 105%.
On the same count and under the same terms, next, `OC(CBr)CCBr` (centres undefined): 95.1%.

A further assay relates to LOX IMVI melanoma. The assay is described as above. The settings on record: 10 µM.
As to `CCC(/C=C\C(C)=O)CC`, the growth is 97.4%.
The same measure, in the same setting: next, `CCOC(=O)CO`: 107%; `Cc1cc(=O)n(Nc2ccccc2)c(O)c1C#N`: 96.6%.
The same measure, in the same setting: the result for `CN(C)c1ccc(O)c2c1CC1CC3C(N(C)C)C(=O)C(C(N)=O)=C(O)C3(O)C(=O)C1=C2O` (centres undefined) reads 29.3%.
The same measure, in the same setting: the result for `COc1ccc2c(Cl)cc(NC(=O)Nc3c(C)cccc3C)nc2c1` reads 60.7%; that for `CC(=O)c1cccs1`, 93.1%; that for `O=Cc1ccc(F)cc1`, 101%.
Turning to `O=C(O)c1ccc([N+](=O)[O-])cc1S(=O)(=O)O`, the growth is 98.1%.
Same read-out and setting: next, `C=CCC(OC(C)=O)c1ccc(C(C)C)cc1` (centres undefined): 104%.
Same read-out and setting: the result for `CCOc1ccc(C(=O)NCC(C)C)cc1` reads 97.2%; that for `Cc1ccc(NC(=O)c2ccccc2Cl)cc1`, 101%; that for `Cc1cc(NC(=O)c2ccccc2)c(Cl)cc1N`, 97.6%.
As for `CCCCNC(=O)c1ccc(OCC)cc1`, the growth was 95.2%.
For the molecule `CC(=O)c1cccc(N(C)S(=O)(=O)c2ccc(C)cc2)c1`, the growth was 82.3%.
On the same count and under the same terms, next, `CC(=O)c1cc(O)ccc1O`: 98.9%; `Cc1nc(O)cc(=O)[nH]1`: 108%; `CCOc1ccccc1NC(=O)CCl`: 85.3%.
Still for that read-out and setting: next, `Cc1ccc(S(=O)(=O)CCCl)cc1`: 107%; `CC(CCC#N)(CCC#N)C(=O)c1ccccc1`: 100%; `Cc1cc(CO)c(O)c(CO)c1`: 90.7%.
With `O=Cc1ccc(Cl)c(Cl)c1`, the growth was 95%.
Same read-out and setting: next, `CCN(C(C)=O)c1ccc([N+](=O)[O-])cc1`: 98.6%.
On the same count and under the same terms, next, `Nc1cccc2cccc(O)c12`: 85.1%; `Cc1cccc2ccccc12`: 99.4%.
Turning to `NC(=O)OCCO`, the growth was 94.6%.
On the same count and under the same terms, the result for `CCOC(=O)C(CCC#N)(CCC#N)C(=O)OCC` reads 111%; that for `N#CCCN1C(=O)CCC1C(=O)O` (centres undefined), 120%; that for `COC(=O)c1cccc([N+](=O)[O-])c1`, 100%.
With `O=C(CC(CC(=O)c1ccccc1)c1ccccn1)c1ccccc1`, the growth is 94.2%.
With `CC(=O)c1cccc(NS(=O)(=O)c2ccc(C)cc2)c1`, the growth was 66.5%.
On the same count and under the same terms, next, `C=COC(=O)C(C)(C)C`: 96.4%.
On the same count and under the same terms, the result for `CSc1nc2[nH]ncc2c(=O)[nH]1` reads 97.2%; that for `CC(=O)c1ccc(C)cc1`, 108%.
For the molecule `O=c1[nH]c(=O)c2cc(Cl)cc(Cl)c2[nH]1`, the growth was 120%.
With `O=[N+]([O-])c1c(Cl)ncnc1Cl`, the growth is 107%.
For `O=C1NCC2CCCC1C2` (centres undefined), the growth is 103%.
On the same count and under the same terms, next, `OC(CBr)CCBr` (centres undefined): 96.1%.
